IMPase inh: membrane-permeable compound that blocks inositol monophosphatase | CHO-M1 cells, IP1 accumulation, HTRF TR-FRET ratio | inhibition (IP1 accumulation), % at 46.1 µM | 120,000 tested, under 10 active | AID 901; active means well fitted curve in the direction sought with a large enough effect in the signal ratio, not every such curve was filed as active; inconclusive means small, poorly fitted or top-dose-only effect, or a change in a side signal; inactive means no such curve, though single readings can be large or run the other way; the % refers to the signal ratio;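 further: cells stimulated with carbachol in lithium chloride buffer; higher means more IMPase inhibition seen as more IP1 and lower FRET ratio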
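Seeded CHO-M1 cells were dosed with compound at up to 46 uM, stimulated with carbachol for 30 min, then lysed in IP-One detection reagents. Higher IP1 lowers the TR-FRET signal.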
IMPase Li inh: cell-permeable IMPase inhibitors with lithium potentiation. CHO-M1 cells, IP1 TR-FRET (IP-One), carbachol + lithium. Potency, µM (series often up to 59.4 µM), actives largely listed as inhibitors. 210,000 tested, 0.35% active;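 further: IP1 builds up when IMPase is blocked and the TR-FRET signal falls; nearly all actives have a fitted effect of over 50% in size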
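Readout is a homogeneous TR-FRET IP1 immunoassay (Ex 320, Em 665 and 620), where raised cytosolic IP1 lowers signal. Cells were CHO-M1 treated 30 min at 37C with test compounds plus a little lithium; AC50 values came from Hill-equation fitting.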
HTT cytoprotect: cytoprotection in Huntington HTT-Q103 PC12 cell model | 230,000 tested, 0.14% active | AID 1471 | Potency, µM (titrated, usually from 56.4 µM), hits mostly activators | PC12 HTT-Q103 induced, cytoprotection, ATP luminescence, 40 h; further: nearly all actives have a fitted effect of over 45% in size
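Readout: ATPlite luminescence (ATP level). Model: stable PC12, inducible Htt exon1 Q103-GFP. Inducer: tebufenozide, 100 nM final. Compounds: dose series. No G418 in medium.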
ALDH1A1 block: ALDH1A1 (human) enzyme inhibition; Purified ALDH1A1, NADH fluorescence, propionaldehyde substrate; 220,000 tested, 7.3% active; P00352; Potency, µM (series often up to 75.3 µM), usual class: inhibitors; AID 1030; active means well fitted inhibition curve with a large enough effect, not every such curve was filed as active; inconclusive means small, poorly fitted or top-dose-only effect, or another doubt; inactive means no such curve, though single readings can be large or run the other way
Target sequence (P00352 whole entry, looked up): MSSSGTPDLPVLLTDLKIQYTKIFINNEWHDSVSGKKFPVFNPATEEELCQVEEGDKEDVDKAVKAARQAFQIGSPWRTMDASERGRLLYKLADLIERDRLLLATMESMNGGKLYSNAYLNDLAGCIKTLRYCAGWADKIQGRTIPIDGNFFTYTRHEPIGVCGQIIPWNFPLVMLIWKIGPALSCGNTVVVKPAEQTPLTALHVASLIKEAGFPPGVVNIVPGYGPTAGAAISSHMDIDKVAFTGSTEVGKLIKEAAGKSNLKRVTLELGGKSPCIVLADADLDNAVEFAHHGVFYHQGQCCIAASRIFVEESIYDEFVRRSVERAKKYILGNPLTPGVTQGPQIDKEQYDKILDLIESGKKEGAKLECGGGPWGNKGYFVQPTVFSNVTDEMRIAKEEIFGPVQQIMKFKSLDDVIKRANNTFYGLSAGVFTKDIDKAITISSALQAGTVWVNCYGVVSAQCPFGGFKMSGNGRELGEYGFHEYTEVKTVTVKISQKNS
HPGD inh: inhibitors of human 15-hydroxyprostaglandin dehydrogenase (HPGD). 150,000 tested, 4.3% active. Potency, µM, usual class: inhibitors. P15428. purified HPGD, NADH fluorescence kinetic, PGE2 substrate. AID 894; active means well fitted inhibition curve with a large enough effect, not every such curve was filed as active; inconclusive means small, poorly fitted or top-dose-only effect, or another doubt; inactive means no such curve, though single readings can be large or run the other way
Target sequence (P15428 whole entry, looked up): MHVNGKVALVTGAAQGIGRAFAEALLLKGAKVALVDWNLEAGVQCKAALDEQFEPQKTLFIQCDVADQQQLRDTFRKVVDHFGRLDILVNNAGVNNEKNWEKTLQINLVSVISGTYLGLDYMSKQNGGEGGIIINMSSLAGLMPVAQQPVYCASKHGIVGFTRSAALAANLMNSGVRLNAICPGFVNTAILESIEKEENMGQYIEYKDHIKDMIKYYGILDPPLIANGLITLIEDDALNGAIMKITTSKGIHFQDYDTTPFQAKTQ
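20 nM HPGD preincubated 15 min at room temperature with compound in 50 mM Tris-HCl pH 8, 0.01% Tween 20. Started with 1 mM NAD+ and 30 uM prostaglandin E2; NADH fluorescence (360/450 nm) read 5 times over 30-s intervals, last minus first.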
HTT aggregate: mutant huntingtin aggregation inhibition. PC12 HttQ103-GFP aggregates, Acumen cytometry, 40 h. Potency, µM (series often up to 46.1 µM), usual class: inhibitors. 220,000 tested, 1.1% active. AID 1688; further: nearly all actives have a fitted effect of over 60% in size
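Aggregate formation scored by laser-scanning cytometer (488 excitation, 500–530 emission) in lysed PC12 cells expressing Q103-GFP after 100 nM tebufenozide induction; library tested in dose series, with ATPLite reagent added in the multiplex.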
A number is an active result; - = inactive; ? = inconclusive; . = no result given; [ ] = dose if it differs, or a comment. A selection: hits, their analogues and other compounds. The true share with any hit is near 9.4%. Unless noted, the call rests on the fitted dose curve; in most records, active means well fitted curve in the direction sought with a large enough effect; inconclusive means small, poorly fitted or top-dose-only effect, or another doubt; inactive means no such curve, though single readings can be large; an effect the other way counts as inactive or inconclusive.

SMILES	IMPase inh	IMPase Li inh	HTT cytoprotect	ALDH1A1 block	HPGD inh	HTT aggregate
Cc1ccc(CSCCNC(=O)CCSc2ccccc2)cc1	-	-	-	?	?	-
COc1ccc(NC(=O)COc2ccc(-c3nn(C)c(=O)c4ccccc34)cc2)cc1	-	-	-[10 µM]	-	.	-[9.22 µM]
CCC1=NN2C(=N)/C(=C\c3ccc(SCc4ccco4)o3)C(=O)N=C2S1	-	-	-	-	-	-
CC(=O)c1ccc(NC(=S)N2CCN(c3cccc(Cl)c3)CC2)cc1	.	-	-	-	.	-
COc1cc(NC(=O)CCN2CCN(Cc3ccccc3)CC2)cc(OC)c1	-	-	-	11µM	-	-
COc1cc(NC(=S)NCCc2ccc(S(N)(=O)=O)cc2)c(OC)cc1Cl	.	-	-	11µM	.	-
O=C(Cn1cnc2sc(-c3ccccc3)cc2c1=O)NCCc1ccccc1	-	28µM	-[10 µM]	?	?	-
CN1CCN(c2nc(-c3cccc(C#N)c3)nc3ccccc23)CC1	.	-	-	-	-	.
COC(=O)c1ccccc1NC(=O)Cc1nc(-c2ccccc2)sc1-c1ccc(C)cc1	-	-	-[10 µM]	10µM	-	?
O[C@@H](c1cc(C(F)(F)F)nc2c(Cl)cc(Cl)cc12)C1CCCCN1 (stereo partly drawn)	.	-	.	-[13.5 µM]	-	.
Cc1ccc(N2CCN(C(=S)c3ccc(-c4cccc([N+](=O)[O-])c4)o3)CC2)cc1	.	-	-	3.2µM	.	-
Cc1ccc(NC(=O)c2cc(N3C(=O)C4CC=CCC4C3=O)ccc2N2CCOCC2)cc1Cl (stereo not drawn)	-	-	-	28.2µM	-	?
CC12CCC(C/C1=N\N=C1\NC(=O)/C(=C\c3ccc(Cl)cc3)S1)C2(C)C (stereo not drawn)	-	-	-[10 µM]	-	-	-
O=c1cc(CF)[nH]c(=S)[nH]1	.	-	-[10 µM]	-[13.5 µM]	-	.
O=C(CN1C(=O)C(c2ccc(F)cc2)=NC12CCCC2)Nc1ccc(F)cc1	.	-	-	?	.	?
Fc1ccc2[nH]c3c(N4CCN(c5ccccc5)CC4)ncnc3c2c1	-	-	-[1.9 µM]	-	?	22µM
Cc1ccc(CC2SC(=O)NC2=O)cc1Cl (stereo not drawn)	-	-	-[10 µM]	31.6µM	-	-
COc1ccc2c(c1)C(=O)N(c1ccccc1OC)C(=O)C2	-	-	-[10 µM]	17.8µM	8.91µM	-
CCOC(=O)C(C)Sc1nc2c(c(=O)[nH]c(=O)n2C)n1CCc1ccccc1 (stereo not drawn)	-	-	-[10 µM]	13µM	-	?
Cc1cc(=O)[nH]c(SCc2nc3ccccc3n2Cc2ccccc2)n1	-	-	-	-	28.2µM	-
Cc1nc([N+](=O)[O-])c(Sc2nc3ccccc3[nH]2)n1Cc1ccccc1	-	-	?	-	-	?
Cc1cc(=O)[nH]c(SCC(=O)N2CCCc3ccccc32)n1	-	-	-[10 µM]	-	-	-
CC(C)Cn1nnnc1S(=O)(=O)Cc1ccccc1	.	-	-	-	-	.
COc1ccc(Cl)cc1NC(=O)CSc1nc(-c2ccco2)cc(C(F)(F)F)n1	-	.	.	.	.	.
O=C(CSc1nc2cc(Cl)ccc2s1)N1CCCc2ccccc21	-	-	-[10 µM]	8.91µM	?	-
SMILES	IMPase inh	IMPase Li inh	HTT cytoprotect	ALDH1A1 block	HPGD inh	HTT aggregate
Cc1nc(-c2ccc(O)c(O)c2)cs1	-	-	-[10 µM]	?	22.4µM	-
O=C(NNC(=S)NC1CC2C=CC1C2)c1cccnc1 (stereo not drawn)	.	.	-[10 µM]	-	.	-[9.22 µM]
COc1cccc([C@@H]2Oc3ccc(OC)cc3C[C@H]2O)c1	.	-	-	-	-	.
CCCC(=O)Nc1ccc(C(=O)NNC(=O)c2cccc([N+](=O)[O-])c2)cc1	.	-	-[10 µM]	-	.	-[9.22 µM]
CCOc1ccccc1C(=O)NC1(C(F)(F)F)C(=O)Nc2c1c(=O)[nH]c(=O)n2-c1ccccc1 (stereo not drawn)	-	.	.	.	.	.
CC(C)c1ccc(N2C(=O)CC(Sc3ncn[nH]3)C2=O)cc1 (stereo not drawn)	-	-	-	0.126µM	15.8µM	-[9.22 µM]
NC(=O)C1CCN(CCC(=O)Nc2ccc(Br)cc2)CC1	-	-	0.112µM	-	-	.
O=[N+]([O-])c1cc(-c2ncccn2)c([N+](=O)[O-])s1	.	-	.	2.24µM	28.2µM	?
O=C(Nc1ccccc1CC[N+](=O)[O-])N1CCN(c2ccccc2)CC1	.	-	-	8.9µM	.	?
Cc1ccc(NCCC(=O)c2ccc(Cl)cc2)cc1C	-	-	-	2.8µM	-	-
Cc1onc(-c2ccccc2)c1C(=O)Nc1cccnc1	-	-	-[10 µM]	?	-	-
O=C(CC(=O)c1ccccc1O)c1ccc(F)cc1	-	-	-[10 µM]	-	18µM	?
Cc1ccc(NC2=C(Cl)C(=O)c3ccccc3C2=O)cc1	-	.	-[10 µM]	-	.	10µM
CCC(=O)Oc1oc(-c2ccccc2)nc1C=Nc1ccc(C)cc1	.	.	-[10 µM]	.	.	-[9.22 µM]
C=C(C)[C@@H]1CC[C@]2(C(=O)O)CC[C@]3(C)[C@H](CCC4[C@@]5(C)CC[C@H](O)C(C)(C)[C@@H]5CC[C@]43C)[C@@H]12 (stereo partly drawn)	.	-	-	-	.	.
C=CCNC(=O)NC(=O)COC(=O)/C(C#N)=C/c1ccc(OC)cc1	.	-	-	25µM	.	-
CCOc1ccc(NC(=O)C2CC=CCC2C(=O)O)cc1 (stereo not drawn)	-	-	-[0.074 µM]	-	-	-
O=C(Cn1[nH]c(=O)c2ccccc2c1=O)NC1CCCCCC1	-	-	-	-	-	-
COc1ccc(N2CCN(S(=O)(=O)c3ccc(C(=O)NCc4ccco4)cc3)CC2)cc1	-	-	-[10 µM]	7.9µM	-	-
Cc1ccc(S(=O)(=O)N(CC(=O)O)c2ccc(Cl)cc2)cc1	.	.	.	-	-	.
O=C(Nc1sc2c(c1C(=O)O)CCCCC2)c1ccco1	-	-	-	25µM	18µM	-
CCOC(=O)N1CCC2(CC1)C(C#N)=C(N)Oc1n[nH]c(CSc3ccc(C)cc3)c12	-	-	-[10 µM]	-	-	-
Cc1ccccc1-c1ccc2ncnc(NCc3cccnc3)c2c1	.	-	-	?	.	.
N#C/C(=C(/O)c1ccco1)c1nc2ccccc2s1	-	-	-[10 µM]	-	-	-[9.22 µM]
c1ccc(Nc2nc(-c3ccc4c(c3)OCO4)nc3ccccc23)cc1	.	-	-	?	.	.
COc1ccccc1NC(=O)CCC(=O)c1ccc(-c2ccccc2)cc1	.	-	-[10 µM]	-	17.8µM	-
CCCCc1nnc(NC(=O)C2CC(=O)N(c3ccc4c(c3)OCCO4)C2)s1 (stereo not drawn)	-	-	-[10 µM]	-	-	-
CCc1cc(C=NC2CCCCC2)c(O)s1	-	-	-	?	4.47µM	-
O=C(CSc1n[nH]c(-c2ccncc2)n1)c1ccccc1	-[1.84 µM]	-	-[10 µM]	-	?	-
N#Cc1nc(Cc2ccccc2)oc1NCCN1CCOCC1	-	-	-[0.074 µM]	-	-	-
